This note sets out measurements from article PMC7819943, “Rice protein-binding microarrays: a tool to detect cis-acting elements near promoter regions in rice”.

In all, about 35,000 sequences were measured (“fluorescence intensity (a.u.)”: median about 10,000, highest 2% from about 52,000 on). This excerpt belongs to a sample that is enriched for the highest values.

The target of this experiment is T1, OsWOX13 (Oryza sativa, UniProt Q5QMM3 1-267).
T1 sequence: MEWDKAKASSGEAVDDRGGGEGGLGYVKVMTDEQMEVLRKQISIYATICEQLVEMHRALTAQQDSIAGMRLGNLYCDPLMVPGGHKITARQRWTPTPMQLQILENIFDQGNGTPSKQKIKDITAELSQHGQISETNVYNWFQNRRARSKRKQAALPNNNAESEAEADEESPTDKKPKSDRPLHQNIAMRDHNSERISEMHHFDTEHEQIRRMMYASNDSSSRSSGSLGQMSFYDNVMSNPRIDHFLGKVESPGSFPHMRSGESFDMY
Put plainly: protein-binding microarray (RPBM); PBS, 2% BSA, 51.3 ng/ul salmon testes DNA, 50 uM zinc acetate, 200 nM TF, 25 C, 1 h; high values mean tight binding. The conditions noted are these: protein: recombinant; tags: N-terminal polyhistidine and DsRed monomer fusion (pET32a); label: CyDye5-dUTP incorporated in the synthesized complementary strand; 3' TTTTT single-stranded linker to array surface; dsDNA, one strand shown. In short, it runs like this: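 In PBS with 2% BSA, salmon testes DNA and 50 µM zinc acetate, 200 nM protein was incubated on a custom Agilent array at 25 °C for 1 h and then washed off. The array had been made double-stranded by primer extension with Cy5-dUTP and blocked with 2% BSA. The proteins were transcription factors fused N-terminally to polyhistidine and DsRed, expressed in E. coli BL21-CodonPlus and purified on Ni–NTA. The binding signal is per-feature fluorescence intensity (arbitrary units) from an Axon 4000B scanner.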
With “CGGGCTTCTTGATTTGCGGATTGTTGTTGTGGATCGCCAGCGGAGTCACCTAGTGCAG”, the binding signal was 5040 fluorescence intensity (a.u.). The value for “AATAACTGATGACTGTGAATGATTGATACGATGTAGTAGGCGGAGTCACCTAGTGCAG” was 65300 fluorescence intensity (a.u.). In the case of “AAAGATAATTGAAAAGTAAACTTGTTGACAGACGGAATCCCGGAGTCACCTAGTGCAG”, the binding signal was 30400 fluorescence intensity (a.u.).

For “GGCTATTTCGTCCCAATTACCAATGGGCTAATTTTGGATCCGGAGTCACCTAGTGCAG”, the binding signal is 5000 fluorescence intensity (a.u.). For “GTCTCGATATAATTATGAATTTTGAAATATATAAACCCATCGGAGTCACCTAGTGCAG”, the binding signal was 8250 fluorescence intensity (a.u.). With “ACGAATCTATTGAGCCTAATTAATTCATAATTAGTCTATGCGGAGTCACCTAGTGCAG”, the binding signal was 14600 fluorescence intensity (a.u.). The value for “ATTCTCGATTTAACACTAATCATCATTATCCTAATAACCACGGAGTCACCTAGTGCAG” was 6320 fluorescence intensity (a.u.); that for “TGTAATTGATAAATATAAATTTACTTTAGGCATGTTTGATCGGAGTCACCTAGTGCAG” was 55700 fluorescence intensity (a.u.); that for “TTGAATTTAAATTTAAACGTATAGTGCCTTCCCTTTTACGCGGAGTCACCTAGTGCAG” was 22900 fluorescence intensity (a.u.). On to “AAAATTACAGTCTTATTTAACTAAAATTACATATGTAAATCGGAGTCACCTAGTGCAG”, for which the binding signal is 5170 fluorescence intensity (a.u.). On to “GGGAAGGCGGCGATTGATTTGATTTGACCAAGATTGGTCGCGGAGTCACCTAGTGCAG”, for which the binding signal was 28700 fluorescence intensity (a.u.). Turning to “TTTTGATTGGCCGAGGAGAAGGCGAAACAGACTGCCACTGCGGAGTCACCTAGTGCAG”, the binding signal is 53800 fluorescence intensity (a.u.). The value for “CAACGCCTGTAATTGCTCCTCCTGGCATGCAAGCCTTGTCCGGAGTCACCTAGTGCAG” was 5050 fluorescence intensity (a.u.); that for “GAGCTATTGATTGATTGATTGCTGATCGCTTCCAGTTCCACGGAGTCACCTAGTGCAG” was 54700 fluorescence intensity (a.u.). The figure for “GCTAATTTGGGCACCATATTGGGCCTGATTTTGGTAAACACGGAGTCACCTAGTGCAG” is 6980 fluorescence intensity (a.u.). The figure for “AAGGTTGTTAATTACAAACCATGTTTCGTACTACAACTCTCGGAGTCACCTAGTGCAG” is 4580 fluorescence intensity (a.u.). For “ACTGCTGCCGATTGACTGCTACGAGTAGCTCGCACCTGGCCGGAGTCACCTAGTGCAG”, the binding signal was 7450 fluorescence intensity (a.u.).

For the sequence “GTCTTTATTTGATTGATCATCTGGCATCAATCAATCGGCTCGGAGTCACCTAGTGCAG”, the binding signal is 65500 fluorescence intensity (a.u.).

As for “TAATCGTATTAATTGATCAACAGGCTAGGCCAGCCAAACACGGAGTCACCTAGTGCAG”, the binding signal was 13200 fluorescence intensity (a.u.). The value for “GAACAGGTAATTTAAAATTGATGGAGTTCATAGGATGTCACGGAGTCACCTAGTGCAG” was 24200 fluorescence intensity (a.u.); that for “TCAAATATGACTAAATTAGTAGTTAAGTAGTATGGGAGAACGGAGTCACCTAGTGCAG” was 13400 fluorescence intensity (a.u.); that for “CAAACGGGTAATTAACTGGGATTAATTTGCCATAAGCCGACGGAGTCACCTAGTGCAG” was 53100 fluorescence intensity (a.u.).

Turning to “CGGTCAAATTATCCAAATTAATTAAAGAGGGAACTCGGTCCGGAGTCACCTAGTGCAG”, the binding signal was 35300 fluorescence intensity (a.u.).

For “TTAATTATTTGAGCAAATTTAATGGGATGAGGGAATGATGCGGAGTCACCTAGTGCAG”, the binding signal was 24800 fluorescence intensity (a.u.). Take “ATGATTGATTGTAAATTAGGTTGAATAATTGATATATACTCGGAGTCACCTAGTGCAG”: the binding signal was 54800 fluorescence intensity (a.u.). In the case of “TTGATCATGATGATATTTAATTTGTTTAGATCACACACTACGGAGTCACCTAGTGCAG”, the binding signal was 10200 fluorescence intensity (a.u.). The value for “CGATTGATTGATTCTTGGTGCTCACTATCTCTAAATTGATCGGAGTCACCTAGTGCAG” was 59600 fluorescence intensity (a.u.). Regarding “TGTTACATATAATGAAATTAATTTGGTATTGTAGATGTTGCGGAGTCACCTAGTGCAG”, the binding signal is 13600 fluorescence intensity (a.u.).

Consider “ACAAATTGAGTGTTATAGTGAGATGGCATCGGAGATGAGCCGGAGTCACCTAGTGCAG”, for which the binding signal is 32400 fluorescence intensity (a.u.). The figure for “CTTGATTGGATCAGGATCATTTGGCATGGTTTACAAGGGCCGGAGTCACCTAGTGCAG” is 65100 fluorescence intensity (a.u.); for “ATAAATTACTTTTCGTTTGCAAATATGCTGTTTGAATAAGCGGAGTCACCTAGTGCAG” it is 13300 fluorescence intensity (a.u.). As for “AACTAATTGTTTCTTCAGACTTCTTCAGAGCATTCTCCAGCGGAGTCACCTAGTGCAG”, the binding signal is 36800 fluorescence intensity (a.u.). With “AGCTAAATCTGTGATTGCCGTTGCATCTAGCCACGTCGTCCGGAGTCACCTAGTGCAG”, the binding signal is 14600 fluorescence intensity (a.u.).

Consider “GCGGATTAATTACTACTGGGCTGGCATTCTGATCACTTTGCGGAGTCACCTAGTGCAG”, for which the binding signal was 25400 fluorescence intensity (a.u.). As for “CACATGCAAATTATCGTGCGTCTGTATGTGGCATGCTTGTCGGAGTCACCTAGTGCAG”, the binding signal is 4230 fluorescence intensity (a.u.). In the case of “TTATTGATTGATTGAATCAGACTGAAATTCCAAACCACGACGGAGTCACCTAGTGCAG”, the binding signal is 63100 fluorescence intensity (a.u.). Take “GGGAGTAATTGAATATGCCTTTTGGGCTGCCATCTGCCCACGGAGTCACCTAGTGCAG”: the binding signal was 26800 fluorescence intensity (a.u.). The value for “GTCATTTTAATTGCAAATGCTTTTATATGTTGTTTCTTTCCGGAGTCACCTAGTGCAG” was 6630 fluorescence intensity (a.u.). With “TCATAATTGGATGGCATTGTACTGTGATTTGTTTGTGTTGCGGAGTCACCTAGTGCAG”, the binding signal was 49200 fluorescence intensity (a.u.). For “TCCAAAATCAATCAATTAAAACCCATAGTTATTGTTGACTCGGAGTCACCTAGTGCAG”, the binding signal is 53500 fluorescence intensity (a.u.). Turning to “CGAAGATTGAGTCCTTTGAAGCCGAGCTCTCCATGGCCATCGGAGTCACCTAGTGCAG”, the binding signal was 17100 fluorescence intensity (a.u.).

Take “ATGACTGATTTATGACAGCCGTGCATGTGTATTTGTGTACCGGAGTCACCTAGTGCAG”: the binding signal is 55500 fluorescence intensity (a.u.). Turning to “AAGATACGTGATTGAAATCATTCCATTATGGACGACATTGCGGAGTCACCTAGTGCAG”, the binding signal was 54000 fluorescence intensity (a.u.). The figure for “CTTCTAATTTTGTTAATTGGGAAGACATCATAGAGTGGAACGGAGTCACCTAGTGCAG” is 65400 fluorescence intensity (a.u.). The value for “GTAGATAATTAAATCGGATTAGCATTAGATAATCAAGCAACGGAGTCACCTAGTGCAG” was 37000 fluorescence intensity (a.u.). The figure for “AATTGATTTATTTTGAAACAGAGAGAATACAGTTTATTTACGGAGTCACCTAGTGCAG” is 32400 fluorescence intensity (a.u.).
